Results filed as inconclusive are left out. The source made the active and inactive calls. The call rests on the fitted dose curve.

Data on 40 compounds can be found in PubChem BioAssay (Tox21).
On the % scale 0 is the no-effect control and ±100 the full control effect; potency means the concentration at half of the fitted maximal effect.

The target of the assay is Progesterone receptor (Homo sapiens) (UniProt P06401). As to the kind of experiment: qHTS assay to identify small molecule agonists of the progesterone receptor (PR) signaling pathway (AID 1346784). Further: nearly all actives have a fitted effect of over 30% in size. Particulars: PR-UAS-bla HEK293T, beta-lactamase FRET ratio, 16 h; series mostly up to 92.4 µM; activation: at the top concentration. The source says: U.S. Tox21 Program National Center for Advancing Translational Sciences [NCATS] NIH Chemical Genomics Center [NCGC] U.S. Environmental Protection Agency [EPA] National Institutes of Environmental Health Sciences [NIEHS] National Toxicology Program [NTP] U.S. Food and Drug Administration [FDA] […] Endocrine disrupting chemicals (EDCs) and their interactions with steroid hormone receptors like PR causes disruption of normal endocrine function. To identify the compounds that activate PR signaling, a PR-UAS-bla GripTite cell line i.e. PR-UAS-bla HEK 293T (Invitrogen, Carlsbad, CA, USA) containing a beta-lactamase reporter gene under the control of an Upstream Activator Sequence (UAS) was used to screen Tox21 10K compound library.
Chain of Progesterone receptor (Homo sapiens) (P06401 whole entry, looked up): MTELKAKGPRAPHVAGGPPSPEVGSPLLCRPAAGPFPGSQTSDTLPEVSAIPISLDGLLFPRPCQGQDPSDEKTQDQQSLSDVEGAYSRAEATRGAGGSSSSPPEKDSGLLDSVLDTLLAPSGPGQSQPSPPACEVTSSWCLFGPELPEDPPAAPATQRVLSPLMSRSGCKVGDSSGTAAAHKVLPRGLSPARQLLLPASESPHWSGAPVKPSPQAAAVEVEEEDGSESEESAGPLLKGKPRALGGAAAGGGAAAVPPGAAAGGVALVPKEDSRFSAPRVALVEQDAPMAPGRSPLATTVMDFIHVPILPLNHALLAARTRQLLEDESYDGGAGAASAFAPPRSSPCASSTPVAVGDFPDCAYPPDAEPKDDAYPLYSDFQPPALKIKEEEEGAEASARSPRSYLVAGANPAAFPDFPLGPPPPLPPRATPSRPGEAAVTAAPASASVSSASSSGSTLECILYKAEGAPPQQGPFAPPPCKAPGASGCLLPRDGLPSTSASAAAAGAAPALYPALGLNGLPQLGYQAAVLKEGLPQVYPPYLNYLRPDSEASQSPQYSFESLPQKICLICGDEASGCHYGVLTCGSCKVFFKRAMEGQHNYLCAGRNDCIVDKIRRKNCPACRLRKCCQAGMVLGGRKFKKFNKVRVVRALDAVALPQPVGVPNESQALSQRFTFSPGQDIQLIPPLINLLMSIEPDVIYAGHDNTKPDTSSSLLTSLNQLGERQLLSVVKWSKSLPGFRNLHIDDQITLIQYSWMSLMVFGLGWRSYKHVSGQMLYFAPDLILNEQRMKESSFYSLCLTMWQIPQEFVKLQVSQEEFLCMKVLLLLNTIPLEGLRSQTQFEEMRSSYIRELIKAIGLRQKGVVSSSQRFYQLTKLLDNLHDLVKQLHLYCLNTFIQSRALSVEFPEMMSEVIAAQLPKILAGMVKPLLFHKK
Tox21 Assay Protocol Summary: PR-UAS-bla HEK 293T cells were dispensed at 3,000 cells/5 uL of assay medium containing 2% charcoal stripped FBS per well into black wall/clear-bottom 1536-well plates using a Multidrop Combi (ThermoFisher Scientific, Waltham, MA) dispenser. After the assay plates were incubated at a 37C and 5% CO2 for 6hr, 23 nL of compounds dissolved in DMSO, positive controls or DMSO only was transferred to the assay plate by a Pintool station (Kalypsys, San Diego, CA). The plates were incubated at 37C and 5% CO2 for 16hr. Then 1 uL of LiveBLAzer B/G FRET substrate was added using a BioRAPTR FRD (Flying Reagent Dispenser, Aurora Discovery, San Diego, CA). After the plates were incubated at room temperature for 2 hours, fluorescence intensity was measured by an Envision plate reader (PerkinElmer, Shelton, CT).
Turning to `C=CC(=O)NC(C)C`, the “activation” value is 0.266% (inactive).

For `CC[C@H]1OC(=O)[C@H](C)[C@@H](O[C@H]2C[C@@](C)(OC)[C@@H](O)[C@H](C)O2)[C@H](C)[C@@H](O[C@@H]2O[C@H](C)C[C@H](N(C)C)[C@H]2O)[C@](C)(O)C[C@@H](C)/C(=N\OCOCCOC)[C@H](C)[C@@H](O)[C@]1(C)O`, the “activation” value is 3.16% [at 42.5 µM] (inactive).

In the case of `CC(C)N(C)C`, the “activation” value is 1.07% (inactive).

For the compound `COc1cc(C(C)=O)ccc1OCCCN1CCC(c2noc3cc(F)ccc23)CC1`, the “activation” value was 2.05% [at 42.5 µM] (inactive).

On to `O=C(O)CO`, for which the “activation” value was 0.728% (inactive).

On to `CC(=O)c1ccc[nH]1`, for which the “activation” value was -0.746% (inactive).

`COc1ccc(C)cc1`: the “activation” value was -0.645% (inactive).

As for `CCOC(=O)C(C)O` (stereo not given), the “activation” value was 3.69% (inactive).

Turning to `c1ccc2sc(SSc3nc4ccccc4s3)nc2c1`, the activation is -1.06% [at 19 µM] (inactive).

Turning to `Cc1cccc2sc(N)nc12`, the “activation” value is -3.28% (inactive).

Regarding `CCOC(=O)N1CCC(Nc2ccc(Cl)cc2N)CC1`, the “activation” value is 1.71% [at 42.5 µM] (inactive).

As for `CCN(CC)CCOc1ccccc1C(=O)CCc1ccccc1`, the “activation” value is -7.69% [at 42.5 µM] (inactive).

Turning to `CC(CN(CCN(CC(C)OCCO)CC(C)OCCO)CC(C)OCCO)OCCO` (stereo not given), the “activation” value was 0.622% (inactive).

As to `CC(C)C1CCC(C(=O)N[C@H](Cc2ccccc2)C(=O)O)CC1` (stereo not given in full), the “activation” value is -2.22% [at 42.5 µM] (inactive).

`CN(C)CC/C=C1\c2ccccc2Sc2ccc(Cl)cc21`: the “activation” value was -5.4% [at 42.5 µM] (inactive).

Turning to `CCN(CC)CCOC(=O)C(c1ccccc1)c1ccccc1`, the “activation” value was -1.46% [at 42.5 µM] (inactive).

With `CCN(CC)C(=O)N1CCN(C)CC1`, the “activation” value is -1.77% [at 42.5 µM] (inactive).

Take `CN=C(N)NC(=O)Nc1c(C)cccc1C`: the “activation” value was -0.475% [at 42.5 µM] (inactive).

Consider `COc1cc(OC)c2ccc(=O)oc2c1`, for which the “activation” value is 6.07% (inactive).

As to `O=C(CCS)OCC(COC(=O)CCS)(COC(=O)CCS)COC(=O)CCS`, the “activation” value was -1.05% (inactive).

On to `CC(C)(C(=O)c1cccnc1)c1cccnc1`, for which the “activation” value is -0.052% [at 42.5 µM] (inactive).

Take `C=C(C)c1ccccc1`: the Potency is 15400 nM (active).

Consider `Cc1ccc(N(CCO)CCO)cc1`, for which the “activation” value was -1.61% (inactive).

For `CCCCCCOC(=O)CCCCC`, the “activation” value is -0.654% (inactive).

As for `COc1ccc2nc(S(=O)Cc3ncc(C)c(OC)c3C)[nH]c2c1` (stereo not given), the Potency result is “inactive”.

Regarding `CC1CCCO1` (stereo not given), the “activation” value is -0.332% (inactive).

For the compound `CC1CCc2nccnc21` (stereo not given), the “activation” value is -0.239% (inactive).

With `BrC(Br)C(Br)Br`, the “activation” value was -1.94% (inactive).

Take `NC(=O)c1ccccc1[N+](=O)[O-]`: the “activation” value was 0.0249% (inactive).

As for `Cc1ccc2nc(N)[nH]c(=O)c2c1Sc1ccncc1`, the “activation” value is 0.683% [at 42.5 µM] (inactive).

On to `CC(C)(C)NCC(O)COc1cccc2c1C[C@H](O)[C@H](O)C2` (stereo not given in full), for which the “activation” value was 1.13% [at 42.5 µM] (inactive).

As for `CCCCCCCCCCCC(=O)OCC(O)CO` (stereo not given), the “activation” value was 5.56% (inactive).

With `CC(=O)OCC(=O)[C@@]1(OC(C)=O)[C@@H](C)C[C@H]2[C@@H]3C[C@H](F)C4=CC(=O)C=C[C@]4(C)[C@@]3(F)[C@@H](O)C[C@@]21C`, the Potency was 237 nM (active).

As for `O=C1c2ccccc2C(=O)c2c(O)ccc(O)c21`, the “activation” value was -0.0536% (inactive).

Regarding `COC(C)(C)OC`, the “activation” value was -0.787% (inactive).

Turning to `CCN(CC)c1cccc(O)c1`, the “activation” value was 2.97% (inactive).

As for `COc1ccc(CCN(C)CCCN2CCc3cc(OC)c(OC)cc3CC2=O)cc1OC`, the “activation” value is 8.38% [at 42.5 µM] (inactive).

`O=C(C(=O)c1ccco1)c1ccco1`: the Potency was 2750 nM (active).

Consider `CCC(CO)(CO)CO`, for which the “activation” value is -0.0079% (inactive).

Regarding `CCCCOCCOC(=O)c1cccnc1`, the “activation” value is 0.0295% [at 42.5 µM] (inactive).
